High-throughput results from PubChem BioAssay.
G9a inh: G9a (human) methyltransferase inhibition; Q96KQ7; G9a H3K9 monomethylation, AlphaScreen, 2 h; Potency, µM (titrated, usually from 102 µM), actives largely listed as inhibitors; 350,000 tested, 8.8% active; also: nearly all actives have a fitted effect of over 75% in size
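Readings reflect AlphaScreen signal from monomethyl-H3K9 antibody detection. HMT at 20 nM; substrate b-H3K9 500 nM; cofactor SAM 20 uM; 2 h RT reaction; compounds tested as titrations in qHTS with 15 min preincubation.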
JMJD2A Tudor: blocks the human JMJD2A Tudor domain | AlphaScreen JMJD2A-Tudor / H3K4me3 peptide binding | Potency, µM (highest dose often 114 µM), usual class: inhibitors | 390,000 tested, 4.4% active; also: nearly all actives have a fitted effect of over 50% in size
Target sequence (O75164 whole entry, looked up, the tested form may be a part): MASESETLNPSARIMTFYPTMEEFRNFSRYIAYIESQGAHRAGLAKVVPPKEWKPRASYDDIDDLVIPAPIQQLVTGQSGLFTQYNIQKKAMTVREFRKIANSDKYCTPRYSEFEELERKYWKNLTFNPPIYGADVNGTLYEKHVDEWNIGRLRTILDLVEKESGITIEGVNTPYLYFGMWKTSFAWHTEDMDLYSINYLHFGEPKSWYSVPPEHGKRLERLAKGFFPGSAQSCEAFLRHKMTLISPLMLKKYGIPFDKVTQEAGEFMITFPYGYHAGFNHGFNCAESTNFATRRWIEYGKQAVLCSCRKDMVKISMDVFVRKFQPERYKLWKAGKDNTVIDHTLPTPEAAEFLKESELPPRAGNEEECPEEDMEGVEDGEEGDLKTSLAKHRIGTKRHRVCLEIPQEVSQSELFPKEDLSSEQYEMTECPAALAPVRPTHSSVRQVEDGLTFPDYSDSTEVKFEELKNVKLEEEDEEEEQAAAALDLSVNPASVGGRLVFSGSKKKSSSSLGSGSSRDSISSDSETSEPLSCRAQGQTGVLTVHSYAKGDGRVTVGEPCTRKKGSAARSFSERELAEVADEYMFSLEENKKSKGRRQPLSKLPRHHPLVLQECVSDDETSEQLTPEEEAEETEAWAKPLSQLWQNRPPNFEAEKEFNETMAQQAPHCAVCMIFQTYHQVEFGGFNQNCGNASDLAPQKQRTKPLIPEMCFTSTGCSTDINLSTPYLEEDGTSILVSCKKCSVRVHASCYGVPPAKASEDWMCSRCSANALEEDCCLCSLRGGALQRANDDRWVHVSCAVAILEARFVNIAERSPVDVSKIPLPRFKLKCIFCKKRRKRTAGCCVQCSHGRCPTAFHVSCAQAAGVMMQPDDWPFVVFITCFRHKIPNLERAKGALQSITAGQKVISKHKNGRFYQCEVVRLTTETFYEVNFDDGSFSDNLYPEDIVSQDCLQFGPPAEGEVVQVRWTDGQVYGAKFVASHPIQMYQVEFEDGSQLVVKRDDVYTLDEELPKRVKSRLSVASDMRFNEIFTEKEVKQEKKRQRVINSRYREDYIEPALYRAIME
BAZ2B block: inhibitors of human BAZ2B bromodomain. Q9UIF8. AlphaScreen BAZ2B-H3K14Ac peptide displacement. Potency, µM (titrated, usually from 114 µM), actives largely listed as inhibitors. 360,000 tested, 4.4% active. AID 504333; also: nearly all actives have a fitted effect of over 60% in size
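AlphaScreen luminescence quantifies BAZ2B engagement of H3K14Ac peptide; the protein and biotinylated peptide are both at 50 nM final, buffer PBS pH 7.4 with 0.01% Tween-20, all steps at room temperature.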
HP1b chromo inh: blocks HP1-beta chromodomain binding to methylated histone tails | P83916 | AlphaScreen HP1-beta / biotin-H3K9me3 peptide binding | Potency, µM (highest dose often 114 µM), actives largely listed as inhibitors | 390,000 tested, 0.56% active; also: nearly all actives have a fitted effect of over 70% in size
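HP1-beta protein (50 nM final) preincubated 30 min at room temperature with biotinylated H3(1-18)K9me3 peptide (50 nM) in PBS pH 7.4, 0.01% Tween-20, then compound added for 30 min. AlphaScreen streptavidin donor/nickel chelate acceptor beads (10 ug/mL final), 30 min dark, luminescence read.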
L3MBTL1 inh: blocks human L3MBTL1. Q9Y468. AlphaScreen L3MBTL1–H3K9me1 peptide binding. 230,000 tested, 0.66% active. Potency, µM (doses to about 57.1 µM), most hits filed as inhibitors; also: nearly all actives have a fitted effect of over 60% in size
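Displacement of a biotinylated histone H3(1-15) peptide monomethylated at Lys9 (75 nM) from L3MBTL1 (50 nM) was measured by AlphaScreen after a 30 min room-temperature compound incubation; cefsulodin titration served as intraplate control.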
Of the large screens only hits and unclear results are named; the others gave an inactive call. The list is not random: actives were taken first. Their share in the collection is about 11%. Calls follow the shape of the dose curve; as a rule, active = well fitted inhibition curve with a large enough effect; inconclusive = small, poorly fitted or top-dose-only effect; inactive = no such curve, though single readings can be large or run the other way.

Oc1ccccc1C1=Nc2ncnn2C(c2ccccc2)C1 (stereo unspecified)	G9a inh 17.8µM
CC1CCC(N2CC(=O)N(C3CCCCC3)C(c3ccc(Cl)cc3)C2=O)CC1 (stereo unspecified)	none (no result: L3MBTL1 inh)
Cn1cccc1C(=O)N1CCC2(CC1)CN(C(c1ccccc1)c1ccccc1)C2	none (no result: JMJD2A Tudor, BAZ2B block, HP1b chromo inh, L3MBTL1 inh)
O=C(O)c1cccc(-n2c(/C=C/c3cccc([N+](=O)[O-])c3)nc3ccccc3c2=O)c1	none (no result: L3MBTL1 inh)
Cc1cc(=O)oc2c3c(ccc12)OCN(Cc1ccc(Cl)cc1)C3	none (no result: L3MBTL1 inh)
O=c1[nH]c2ccc(NS(=O)(=O)c3ccc(F)c(Cl)c3)cc2[nH]1	G9a inh inconclusive, JMJD2A Tudor inconclusive (no result: L3MBTL1 inh)
COc1cc(C(=O)NCC(c2cccs2)S(=O)(=O)c2ccc(F)cc2)cc(OC)c1OC (stereo unspecified)	none (no result: L3MBTL1 inh)
O=C(N/N=C/c1cccnc1)c1ccc(NC(=O)c2cccc(Cl)c2)cc1	G9a inh 32µM, HP1b chromo inh inconclusive (no result: L3MBTL1 inh)
Cc1cc(C)cc(-n2nnc(-c3nc(-c4ccccc4F)no3)c2C)c1	none (no result: L3MBTL1 inh)
CNC(=S)N(CCc1c(C)[nH]c2ccc(Cl)cc12)Cc1cc(OC)c(OC)c(OC)c1	G9a inh 31.6µM, JMJD2A Tudor inconclusive, BAZ2B block inconclusive
Cc1cc(C(=O)NNc2ccc(F)cc2)no1	G9a inh 28.2µM
COC(=O)c1ccccc1NC(=O)CSc1ncccn1	none
c1ncc(CC2CCNCC2)[nH]1	none (no result: JMJD2A Tudor, BAZ2B block, HP1b chromo inh, L3MBTL1 inh)
COc1cccc(NC(=O)C(NCC2CCCCC2)c2ccccc2)c1 (stereo unspecified)	G9a inh 3.2µM, JMJD2A Tudor 1µM, BAZ2B block inconclusive, HP1b chromo inh inconclusive (no result: L3MBTL1 inh)
Cc1nc(CC(=O)Nc2ccc(N(C)C)cc2)cs1	G9a inh 14µM, JMJD2A Tudor inconclusive, BAZ2B block inconclusive (no result: L3MBTL1 inh)
CCCCC(=O)N1C/C=C\C(c2ccc(OC)cc2)N(Cc2ccc(F)cc2)C(=O)C1C (stereo unspecified)	none (no result: G9a inh, BAZ2B block, L3MBTL1 inh)
COc1cc(OC)c(NC(=O)Nc2cccc(OCc3cc(=O)n4ccccc4n3)c2)cc1Cl	G9a inh inconclusive (no result: L3MBTL1 inh)
C[C@@]12CC[C@@H]3c4ccc(O)cc4CC[C@H]3[C@H]1C[C@@H](O)[C@H]2O	none (no result: JMJD2A Tudor, BAZ2B block, HP1b chromo inh, L3MBTL1 inh)
CC1S/C(=N/N=C/c2cccs2)NC1=O (stereo unspecified)	L3MBTL1 inh inconclusive
COc1ccc(OC)c(S(=O)(=O)N2CCCC(N3CCN(c4ccccc4)CC3)C2)c1 (stereo unspecified)	BAZ2B block inconclusive (no result: L3MBTL1 inh)
O=C(CSc1ccccc1)Nc1ccccc1C(=O)O	none (no result: L3MBTL1 inh)
O=C(Cc1ccc([N+](=O)[O-])cc1)N1CCCCCC1	none (no result: BAZ2B block, L3MBTL1 inh)
CCOC(=O)CCCCC(=O)c1[nH]c(=O)[nH]c1CSCCO	G9a inh inconclusive, JMJD2A Tudor 79µM, BAZ2B block 13µM (no result: L3MBTL1 inh)
COc1ccc(C(C)=NNc2ccc([N+](=O)[O-])cc2S(=O)(=O)Nc2ccccc2C(=O)O)c(OC)c1	JMJD2A Tudor inconclusive (no result: G9a inh, BAZ2B block)
C#CCOCCOCCOCCNc1nc(N2CCN(C(=O)[C@H](C(C)C)n3cc(CCO)nn3)CC2)nc(N2CCN(C(=O)[C@H]([C@@H](C)CC)n3cc(CCC(=O)O)nn3)CC2)n1	none (no result: G9a inh, BAZ2B block, L3MBTL1 inh)
O=C(NCc1ccco1)c1nc2nc(-c3cccs3)cc(C(F)(F)F)n2n1	G9a inh 45µM, BAZ2B block inconclusive, L3MBTL1 inh inconclusive
CCOC(=O)N1CCC(=NNc2ccc(S(N)(=O)=O)cc2[N+](=O)[O-])CC1	G9a inh inconclusive
CC/C(C)=N/Nc1nc2c(c(=O)[nH]c(=O)n2C)n1Cc1ccccc1	JMJD2A Tudor inconclusive, BAZ2B block inconclusive, HP1b chromo inh inconclusive (no result: L3MBTL1 inh)
C/C(=N/N=C(/N)SCc1ccccc1)C(C)(C)C	G9a inh 10µM
COc1ccc(CCNCC(=O)Nc2ccc(C)c(Br)c2)cc1OC	G9a inh 40µM, JMJD2A Tudor 50µM, BAZ2B block inconclusive, HP1b chromo inh inconclusive
CCCOC(=O)C1[C@H]2C(=O)N(Cc3ccco3)C[C@]23C=C[C@H]1O3 (stereo partly specified)	G9a inh 50µM
COc1ccc(OC)c(NC(=O)CCn2cccc2)c1	G9a inh inconclusive, BAZ2B block 50µM
NC(=S)NN=C(c1ccccc1)c1ccccc1	G9a inh 40µM, JMJD2A Tudor inconclusive (no result: L3MBTL1 inh)
CC(=O)c1cccc(OCC(O)CNCC2COc3ccccc3O2)c1 (stereo unspecified)	JMJD2A Tudor 0.79µM, BAZ2B block 32µM, HP1b chromo inh 50µM (no result: L3MBTL1 inh)
CC(=O)C1=C(O)C(=O)N(CCCn2ccnc2)C1c1ccc(Br)cc1 (stereo unspecified)	G9a inh inconclusive, BAZ2B block inconclusive
